For 13 compounds, z-score and composite z-score results are on record in PubChem BioAssay.

The source made the active and inactive calls. Unless noted, no rule for the calls is given here.

Test [1] in a line: HepG2 liver cancer cell viability effects, profiling panel, resazurin fluorescence, 24 h, PK04 Diversity Set (AID 1172). Also: test concentration not given here. Conditions: higher = more signal.
A short description of test [2]: basal S. cerevisiae growth modulation, no modifier, primary screen, OD600, strain BY4716, 24 h, basal condition (AID 1173). Conditions: OD600, 24 h, higher = more signal, called active from +8 up or from −8 down.
The nature of test [3]: MM1S myeloma cell viability, profiling panel, resazurin fluorescence, basal, 24 h, PK04 Diversity Set (AID 1174).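 Also: MM1S multiple myeloma cell line; test concentration not given here.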 Conditions: higher = more signal, called active from +8 up or from −8 down.
Test [4] concerns the target Dihydroorotate dehydrogenase (quinone), mitochondrial (Plasmodium falciparum (isolate 3D7)) (UniProt Q08210). Nature of the test: PfDHODH enzyme inhibitors, primary screen, biochemical, C-terminal His tag, absorbance 600 nm (AID 1175).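 Also: recombinant parasite enzyme with a five histidine tag at its C terminus; test concentration not given here.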 Conditions: DCIP absorbance 600 nm, higher = more signal, called active from +8 up or from −8 down.
Test [5] can be described thus: P. aeruginosa biofilm formation inhibitors, primary screen, strain PAO1, LB-PBS medium, absorbance 600 nm (AID 1176). Also: test concentration not given here. Conditions: P. aeruginosa PAO1 growth/biofilm, A600, 12 h; higher = more signal.
Test [6] in a line: S. cerevisiae RM11-1a growth modifiers, primary screen, strain RM11-1a, OD600, basal, 24 h (AID 1177).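 Also: cultures grown under basal conditions with no added stressor; test concentration not given here.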 Conditions: OD600, 24 h, higher = more signal, called active from +8 up or from −8 down.
Test [7] is described as follows: E. coli acrAB mutant growth effects, primary screen, E. coli filamentation inducers, strain DRC39, OD650, 24 h (AID 1178).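 Also: growth measured as culture turbidity by optical density at 650 nm; test concentration not given here.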 Conditions: higher = more signal, called active from +8 up or from −8 down.
A short description of test [8]: E. coli acrAB mutant growth effects, primary screen, E. coli filamentation inducers, strain DRC39, OD650, 48 h (AID 1179).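 Also: screen aims at cell division blockers that make cells filament.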 Conditions: E. coli DRC39 delta-acrAB growth, higher = more signal, called active from +8 up or from −8 down.
A short description of test [9]: RPMI8226 myeloma cell viability, profiling panel, resazurin fluorescence, basal, 24 h, PK04 Diversity Set (AID 1180).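 Also: RPMI8826 multiple myeloma cell line at 5000 cells per well; test concentration not given here.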 Conditions: higher = more signal. (In general: Resazurin is reduced to fluorescent resorufin, in cell work by metabolically active cells.)
Test [10] addresses E3 ubiquitin-protein ligase XIAP (Homo sapiens) (UniProt P98170). The experiment in a line: XIAP binders, primary screen, biophysical, small-molecule microarray, fluorescence 635 nm (AID 1181).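 Also: score merges 667 nm emission and signal to noise over triplicate slides.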 Conditions: small-molecule microarray binding, higher = more signal.

Dihydroorotate dehydrogenase (quinone), mitochondrial (Plasmodium falciparum (isolate 3D7)), sequence (Q08210 whole entry, looked up): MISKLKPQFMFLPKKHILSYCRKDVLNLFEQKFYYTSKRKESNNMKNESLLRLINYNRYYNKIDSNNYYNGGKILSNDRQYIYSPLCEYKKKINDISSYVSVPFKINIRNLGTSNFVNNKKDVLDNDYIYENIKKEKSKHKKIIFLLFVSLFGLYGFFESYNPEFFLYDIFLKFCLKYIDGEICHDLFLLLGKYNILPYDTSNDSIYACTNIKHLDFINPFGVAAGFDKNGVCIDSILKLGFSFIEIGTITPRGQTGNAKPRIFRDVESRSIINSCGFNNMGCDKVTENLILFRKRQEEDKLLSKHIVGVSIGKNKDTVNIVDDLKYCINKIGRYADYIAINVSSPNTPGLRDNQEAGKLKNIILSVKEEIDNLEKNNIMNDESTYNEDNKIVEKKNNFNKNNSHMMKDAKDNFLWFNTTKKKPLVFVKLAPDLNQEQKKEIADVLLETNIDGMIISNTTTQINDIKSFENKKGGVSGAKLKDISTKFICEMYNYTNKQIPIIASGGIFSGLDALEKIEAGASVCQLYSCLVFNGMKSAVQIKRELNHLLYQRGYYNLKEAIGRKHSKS
E3 ubiquitin-protein ligase XIAP (Homo sapiens), sequence (P98170 whole entry, looked up): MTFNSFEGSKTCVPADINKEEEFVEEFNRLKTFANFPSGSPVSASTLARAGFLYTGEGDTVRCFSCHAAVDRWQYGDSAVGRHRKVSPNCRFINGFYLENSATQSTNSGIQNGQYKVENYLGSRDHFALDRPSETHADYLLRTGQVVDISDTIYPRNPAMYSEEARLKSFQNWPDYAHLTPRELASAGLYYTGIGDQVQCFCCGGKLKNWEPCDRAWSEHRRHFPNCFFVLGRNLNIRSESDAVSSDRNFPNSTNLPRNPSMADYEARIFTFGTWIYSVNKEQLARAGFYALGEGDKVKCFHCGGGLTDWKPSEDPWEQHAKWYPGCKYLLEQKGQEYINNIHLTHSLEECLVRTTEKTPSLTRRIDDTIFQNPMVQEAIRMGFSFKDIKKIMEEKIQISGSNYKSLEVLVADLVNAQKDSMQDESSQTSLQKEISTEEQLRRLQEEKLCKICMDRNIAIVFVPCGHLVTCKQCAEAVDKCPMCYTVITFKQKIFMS

Turning to `C=CCOC(=O)[C@H]1[C@@H]2C(=O)O[C@@H](c3ccccc3)[C@@H](c3ccccc3)N2[C@@H](c2ccc(OCCOC(=O)[C@H]3C[C@H]4C(=O)N[C@@H](CC(C)C)C(=O)N4[C@H]3c3cccc(OCCO)c3)cc2)[C@]12C(=O)Nc1ccc(I)cc12`, the z-score in test [1] was -0.054; in [2], 1.9 (inactive); in [3] it was -0.414 (inactive); in [5], 2.9 (inactive); in test [6], 0.447 (inactive); in test [7], -0.0744 (inactive). Further, the z-score was -0.62 (inactive) in test [8] and -0.385 in [9]. The values for the composite z-score in [4] and in test [10] were 0.124 (inactive) and -0.0174, respectively.
`C=C(COC)C(=O)CC[C@@H](OC(=O)c1cccnc1)c1ccc(OCCO)cc1`: the z-score in test [1] was 0.379; in test [2] it was -16 (active); in test [3] it was 0.556 (inactive); in test [5] it was 0.178 (inactive); in test [6], -0.499 (inactive); in test [7], 0.864 (inactive). The figures for the z-score in [8] and in test [9] were 0.441 (inactive) and 0.221, respectively. Also, the values for the composite z-score in test [4] and in test [10] were -3.49 (inactive) and -0.184, respectively.
Regarding `CC(CO)N1C(=O)[C@@H]2[C@H]3C(=O)OCC=C[C@H]3OC23C=CCN(CCN2CCOCC2)C(=O)[C@@H]13` (stereo not given in full), the z-score is 0.0843 in test [1]; 0.0245 (inactive) in test [2]; -0.622 (inactive) in test [3]; -0.649 (inactive) in test [5]; -0.169 (inactive) in test [6]; -0.55 (inactive) in [7]. The z-score is -0.733 (inactive) in test [8] and -0.266 in test [9]. Moreover, the composite z-score in test [4] was -0.0564 (inactive); in test [10], -0.0046.
In the case of `COCCOC(=O)N1C(=O)[C@@]2(c3cc(C#CC4(O)CCCCCC4)ccc31)[C@H](c1ccc(O)cc1)N1[C@H](c3ccccc3)[C@H](c3ccccc3)OC(=O)[C@H]1[C@@H]2C(=O)NC[C@H](O)c1ccccc1`, the z-score in test [1] is 0.267; in [2], 0.31 (inactive); in [3], -1.45 (inactive); in [5], 1.29 (inactive); in test [6] it was 0.657 (inactive); in test [7] it was 0.157 (inactive). Besides, the values for the z-score in [8] and in [9] were -0.105 (inactive) and -1.62, respectively. Besides, the composite z-score in [4] was 0.658 (inactive); in [10], 0.367.
Turning to `COCCOC(=O)N1C(=O)[C@@]2(c3cc(C#CCCO)ccc31)[C@H](C(=O)Nc1nc3ccccc3s1)[C@H]1C(=O)O[C@H](c3ccccc3)[C@H](c3ccccc3)N1[C@@H]2c1ccccc1OCCO`, the z-score in test [1] was 0.316; in [2] it was 2.04 (inactive); in [3] it was -0.459 (inactive); in test [5], 1.7 (inactive); in test [6], 1.91 (inactive); in test [7], -0.0306 (inactive). Further, the z-score in test [8] is -0.339 (inactive); in test [9], -1.28. Moreover, the composite z-score in [4] was 1.1 (inactive); in test [10], -0.115.
Regarding `COC(=O)[C@@]1(Cc2ccc(OC)cc2)[C@H]2c3cc(C(=O)N(C)C)n(Cc4ccc(Cl)c(C(F)(F)F)c4)c3C[C@H]2CN1C(=O)c1ccccc1`, the z-score in test [1] was -1.21; in test [2] it was 1.86 (inactive); in [3] it was -2.74 (inactive); in test [5], 0.812 (inactive); in test [6], 0.673 (inactive); in test [7], -0.505 (inactive). Further, the z-score in [8] is -0.0176 (inactive); in [9] it was -2.7. The composite z-score was 0.381 (inactive) in test [4] and 0.216 in test [10].
For `C=CC[C@]1(C(=O)NCCN2CCOCC2)N=C(c2ccc(OCCCO)cc2)O[C@H]1c1ccccc1CN=[N+]=[N-]`, the z-score in [1] is 0.735; in test [2] it was -1.01 (inactive); in [3], 0.33 (inactive); in test [5], -1.17 (inactive); in test [6], 0.724 (inactive); in [7], 1.31 (inactive). Moreover, the z-score is 0.351 (inactive) in test [8] and 0.485 in test [9]. In addition, the composite z-score in [4] was 0.453 (inactive); in [10] it was -0.209.
In the case of `COC(=O)c1ccc([C@H](NC(=O)c2ccco2)[C@]2(C)C[C@H]2C2CCCCC2)cc1`, the z-score in [1] was -2.18; in test [2] it was 1.23 (inactive); in [3], -0.806 (inactive); in test [5], 0.619 (inactive); in [6], 0.158 (inactive); in [7], -0.827 (inactive). Also, the z-score in test [8] was -0.565 (inactive); in [9], -2.26. The composite z-score was -0.751 (inactive) in test [4] and -0.0668 in [10].
Turning to `CC1CC/C=C\[C@H]2OC34C=CCN(c5ccc(Cl)cc5)C(=O)[C@H]3N(CCCCCO)C(=O)[C@]4(C)C2C(=O)O1` (stereo not given in full), the z-score in test [1] is -0.773; in [2] it was 0.0314 (inactive); in test [3] it was 0.421 (inactive); in [5] it was -0.801 (inactive); in [6], 0.0329 (inactive); in test [7], -0.113 (inactive). Besides, the figures for the z-score in [8] and in test [9] were 0.227 (inactive) and 0.0738, respectively. In addition, the composite z-score in test [4] is 1.22 (inactive); in [10] it was 0.102.
Consider `COC(=O)C1=CC(CCCO)=CC(C2CC2)N(C)C=C1C(=O)OC` (stereo not given), for which the z-score is 0.421 in test [1]; -0.589 (inactive) in test [2]; -0.463 (inactive) in test [3]; 0.82 (inactive) in test [5]; -1.09 (inactive) in [6]; 1.04 (inactive) in test [7]. The z-score in [8] was 1.58 (inactive); in test [9], -0.0242. The results for the composite z-score in test [4] and in test [10] were -1.43 (inactive) and 0.0054, respectively.
`CCCCCCCCCCC(O)C1C=CC2C(=O)N(C)C(=O)C2N1Nc1ccc([N+](=O)[O-])cc1[N+](=O)[O-]` (stereo not given): the z-score in test [1] was -1.62; in test [2], 0.869 (inactive); in test [3], -1.64 (inactive); in [5], 0.695 (inactive); in [6], 0.945 (inactive); in test [7], -1.26 (inactive). For the same compound, the z-score in test [8] was -0.459 (inactive); in test [9] it was -1.67. In addition, the composite z-score in test [4] is -1.39 (inactive); in [10], -0.0994.
Regarding `C=C(/C(=C/C[C@H](OC(C)=O)c1cccc(OCCO)c1)c1cnc2ccccc2c1)C(C)C`, the z-score in [1] was -0.196; in [2], 0.644 (inactive); in [3], -0.0992 (inactive); in test [5], -0.0099 (inactive); in test [6], 1.51 (inactive); in test [7], 0.636 (inactive). The values for the z-score in [8] and in test [9] were 0.363 (inactive) and 0.573, respectively. The composite z-score is -5.52 (inactive) in test [4] and -0.0773 in test [10].
Regarding `CC(C)[Si](C#C[Si](C(C)C)(C(C)C)C(C)C)(O[C@H](C)c1cn([C@H](CO)Cc2ccccc2)nn1)C(C)C`, the z-score was 0.967 in [1]; 0.427 (inactive) in test [2]; 0.786 (inactive) in [3]; 1.01 (inactive) in test [5]; -0.504 (inactive) in test [6]; 1.17 (inactive) in test [7]. In addition, the z-score in test [8] is 1.19 (inactive); in [9] it was 1.04. Also, the composite z-score in test [4] was -0.487 (inactive); in [10], 0.0484.
